From PubChem BioAssay AID425 (Sanford-Burnham Center for Chemical Genomics, 2006)
Where “and” joins values, the source holds several entries; their conditions need not be identical. Equal values may be shown once. About 190 (0.17%) of roughly 110,000 compounds were called active. The sample holds actives, similar compounds and a random draw of the others, so the mix is not that of the screen. Rule as the data show it: active = inhibition above about 50%; inactive = the rest. Entries with a potency or affinity are not part of this list.

Each compound was assayed against Dual specificity protein phosphatase 6 (Rattus norvegicus) (UniProt Q64346) (assay: inhibition of rat DUSP6 enzyme activity – biochemical, in vitro, primary screen (AID 425;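 also: plate controls were vehicle for no effect and reference inhibitor for full effect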)). Details: recombinant MKP-3 phosphatase activity, fluorescence; at 20 µM; stronger effect = higher value.
Sequence of Dual specificity protein phosphatase 6 (Rattus norvegicus) (Q64346 whole entry, looked up): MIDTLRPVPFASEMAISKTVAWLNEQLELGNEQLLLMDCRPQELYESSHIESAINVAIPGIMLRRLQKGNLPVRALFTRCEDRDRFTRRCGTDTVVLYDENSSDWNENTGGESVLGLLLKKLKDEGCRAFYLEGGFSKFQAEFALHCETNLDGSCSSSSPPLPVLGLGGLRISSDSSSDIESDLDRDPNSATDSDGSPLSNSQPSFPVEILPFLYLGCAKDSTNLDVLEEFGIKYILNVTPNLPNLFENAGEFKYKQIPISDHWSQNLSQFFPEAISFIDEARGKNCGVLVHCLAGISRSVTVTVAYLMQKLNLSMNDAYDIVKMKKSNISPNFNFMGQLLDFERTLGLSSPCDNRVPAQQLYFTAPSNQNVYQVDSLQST

inhibition, inactive:
Cc1ccc(NC(=O)COc2ccc(Br)cc2)c(C)c1 2.7%
Cc1ccc(C=C2C(=O)NC(=S)N(c3ccccc3Cl)C2=O)o1 11.8%
O=C1CC(c2ccccc2)CC2=C1C(c1cccnc1)Nc1ccc(C(=O)c3ccccc3)cc1N2 (stereo unspecified) 8.5%
COc1cccc(C2C(C(=O)Nc3ccccc3)=C(C)N=C3SCC(=O)N32)c1 (stereo unspecified) 3.3%
COc1ccc(Cn2c(C)ccc2C)cc1 0.3%
Oc1c(Br)cc(Br)cc1/C=N/c1ncn[nH]1 5.8%
CNS(=O)(=O)c1cc(O)c2c(S(=O)(=O)NC)cccc2c1 6%
Cn1cccc1Cc1nnc(SCC(=O)Nc2nc3ccccc3s2)n1CCc1ccccc1 -4.6%
CCOc1cc(C=C2C(=O)c3ccccc3C2=O)ccc1OCc1ccc(Cl)cc1Cl 2%
CN=CC1=C(O)c2ccccc2C1=O -0.6%
O=C(O)c1ccc(-n2c(=O)c3ccccc3c3ccccc3c2=O)cc1 1.5%
CCOc1ccc(N2C(=O)NC(=O)/C(=C\c3ccc(I)o3)C2=O)cc1 5.3%
COC(CNS(=O)(=O)c1ccc(Cl)cc1)c1ccccc1 (stereo unspecified) -0.6%
O=[N+]([O-])c1cccc(S(=O)(=O)Nc2ccccc2-c2ccccc2)c1 -0.7%
CCOC(=O)c1nc2ccccc2s1 -6.5%
C=CCOc1ccc(/C=C2\C(=O)NC(C)=C2C(=O)OC)cc1OC 3%
O=C(c1ccc(S(=O)(=O)NCC2CCCO2)cc1)N1CCc2ccccc21 (stereo unspecified) 8.3%
O=[N+]([O-])c1ccc(C2Nc3c(cccc3[N+](=O)[O-])C3C=CCC32)cc1 (stereo unspecified) 5.4%
CCc1nnc(NC(=O)C2CC(=O)N(c3ccc(C)cc3)C2)s1 (stereo unspecified) -9.9%
Cc1ccc(N2CC(C(=O)Nc3ccc(N(C)C)cc3)CC2=O)cc1 (stereo unspecified) 2.6%
Cc1ccc(-c2nc(NC(=O)CSc3nnc4scc(-c5ccccc5)n34)ns2)cc1 12.3%
O=C1NC(=S)S/C1=C\c1ccccc1OS(=O)(=O)c1ccc([N+](=O)[O-])cc1 1.6%
O=C(Nc1ccc(-c2cn3ccsc3n2)cc1)C1COc2ccccc2O1 (stereo unspecified) 2.3%
Nc1nnc(SCc2coc(-c3ccc(Cl)cc3)n2)s1 -7.1%
O=C(NN1C(=O)/C(=C/c2cc3c(cc2[N+](=O)[O-])OCO3)SC1=S)c1ccccc1Cl 8.9%
O=C1NC(=O)N(c2ccc(Br)cc2)C(=O)/C1=C/c1ccco1 46.2%
COC(=O)C1=C(C)NC(=O)NC1c1ccc(OCCO)c(OC)c1 (stereo unspecified) 4.3%
Cc1ccc(C)n1-c1ccc(Br)cc1C(=O)O 0.2%
O=C1NC(=O)N(c2ccccc2F)C(=O)/C1=C/c1ccc(OCc2cccc(C(=O)O)c2)cc1 0.8%
Cc1cc(C)c2nc3s/c(=C\c4ccc(-c5ccc(Cl)c(C(=O)O)c5)o4)c(=O)n3c2c1 19.9%
Oc1[nH]c2ccccc2c1N=Nc1nc(-c2ccccc2)c2cc(Br)ccc2n1 12%
Brc1ccc(-c2nc(Cc3ccccc3)no2)cc1 -2.5%
CC(=O)c1ccc(NC(=O)c2ccc(-c3ccc(Br)cc3)o2)cc1 10.6%
O=C(O)c1ccc(-n2cccc2)cc1O 4.3%
O=C(O)C1Nc2c(C(=O)N3CCCC3)cccc2C2C=CCC12 (stereo unspecified) 5%
CCOc1ccccc1NC(=O)C1C2C=CC(O2)C1C(=O)O (stereo unspecified) -14.3%
CN(C)c1ccc(C=Nc2ccc(N(C)C)cc2)cc1 -3.9%
Cc1ccc(C2CC(C(F)(F)F)n3nc(C(=O)N(Cc4ccccc4)Cc4ccccc4)cc3N2)cc1 (stereo unspecified) 3.9%
CN(C)C1=C/C(=N/S(=O)(=O)c2ccccc2)c2ccccc2C1=O 13.9%
Cc1ccc(-n2c(=O)c3cc4c(=O)n(-c5ccc(C)c(C)c5)c(=O)c4c(C(=O)c4ccccc4)c3c2=O)cc1C 0.3%
O=C(COc1ccccc1[N+](=O)[O-])Nc1ccc(-c2nc3ncccc3o2)cc1 16%
O=P(c1ccccc1)(c1ccccc1)C(O)c1ccco1 (stereo unspecified) 4.6% and -1.6%
O=c1/c(=C\c2ccc(-c3cccc(Cl)c3)o2)sc2nc3ccccc3n12 0.1%
O=C(CCCCC(=O)NCc1cccs1)NCc1cccs1 -5.6%
CC(C)(C)C(=O)CC(O)(c1ccccc1)C(F)(F)C(F)F (stereo unspecified) -1.8%
O=C(O)CCCCCN1C(=O)C(=O)/C(=C(/O)c2ccccc2)C1c1ccc(F)cc1 (stereo unspecified) 0.8%
Cc1cc2nc(-c3ccc(SCC(=O)N4CCOCC4)nc3)[nH]c2cc1C 3.3%
CCOc1cc(C(=O)Nc2ccc(OCc3ccccc3)cc2)cc(OCC)c1OCC 7%
O=C1/C(=C/c2ccccc2[N+](=O)[O-])SC(=S)N1c1cccc(Br)c1 4.2%
O=C(CSc1ccc(C(=O)O)cc1)Nc1ccccc1 0.1%
Cc1cccc2cc(=O)[nH]c(C)c12 13.2%
CCn1nc(NC(=O)c2ccncc2)c2cc3cc(C)ccc3nc21 -13.2%
COc1ccc(/C=N/NC(=O)CCn2c3ccccc3c3ccccc32)cc1 0.1%
CC1CCN(C(=O)CSc2nc3c(cnn3-c3ccccc3)c(=O)[nH]2)CC1 -9.5%

inhibition, active:
C=CCN1C(=O)/C(=C\c2cc3c(cc2[N+](=O)[O-])OCO3)SC1=S 124%
CC(=O)Nc1ccc(S(=O)(=O)/N=C2\C=CC(=O)c3ccccc32)cc1 111%
CCOc1ccc(N(CC(=O)NCc2ccc(Cl)cc2)S(=O)(=O)c2ccc(Br)cc2)cc1 54.4%
Cc1ccc(S(=O)(=O)/N=C2\C=C(Sc3ncn[nH]3)C(=O)c3ccccc32)cc1 98.1%
CC(Cc1ccccc1)N=C(N)/C(C#N)=C\c1[nH]c2ccccc2c1O (stereo unspecified) 69.4%
CC(=O)C(C(C)=O)C1=CC(=O)C(=O)c2ccccc21 91.6%
Cc1nn(-c2ccccc2)c(C)c1Sc1ccc(Cl)cc1 74.7%
